Measurements taken from PubChem BioAssay AID1159580 (chemical genetic matrix, 2015).
Several values for one entry are separate records, joined by “and”; a condition that tells them apart may be missing. Identical values can stand only once. About 2,000 (36%) of roughly 5,500 compounds were called active. Not shown: some 18% with an inconclusive outcome. Rule as the data show it: active = normalized growth mostly below about 0.91 (no sharp cut-off); inconclusive = no clear call, values can overlap the other calls; inactive = mostly above about 0.92. The list shows a part of the results.

Experiment: chemical genetic growth profiling, strain panel (AID 1159580);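 also: tested at 20 µM; growth read once vehicle control cultures reached saturation at 30 °C; 1 = growth at the plate median or of vehicle wells; lower values mean less growth of the strain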
Settings: growth OD

Measured: normalized growth

CC(NC(C)(C)C)C(=O)c1cccc(Cl)c1 (stereo unspecified)
inactive: S. cerevisiae deletion strains, locus YJR075W, strain HOC1, stronger effect = lower value 1.02 | S. cerevisiae deletion strains, locus YKL009W, strain mrt4, stronger effect = lower value 0.977 | S. cerevisiae deletion strains, locus YKL068W, stronger effect = lower value 1.02 | S. cerevisiae deletion strains, locus YKL085W, strain MDH1 (second series), stronger effect = lower value 1.02 | S. cerevisiae deletion strains, locus YKL085W, strain MDH1, stronger effect = lower value 1.02 | S. cerevisiae deletion strains, locus YKL160W, strain elf1, stronger effect = lower value 0.996 | S. cerevisiae deletion strains, locus YKL190W, strain CNB1, stronger effect = lower value 1.01 | S. cerevisiae deletion strains, locus YKR001C, strain vps1, stronger effect = lower value 1.02 | S. cerevisiae deletion strains, locus YKR026C, strain gcn3, stronger effect = lower value 0.995 | S. cerevisiae deletion strains, locus YKR091W, strain srl3, stronger effect = lower value 0.998 | S. cerevisiae deletion strains, locus YLL001W, strain dnm1, stronger effect = lower value 0.993 | S. cerevisiae deletion strains, locus YLL026W, stronger effect = lower value 1 | S. cerevisiae deletion strains, locus YLL041C, strain sdh2, stronger effect = lower value 1 | S. cerevisiae deletion strains, locus YLR027C, strain aat2, stronger effect = lower value 1 | S. cerevisiae deletion strains, locus YLR039C, strain RIC1, stronger effect = lower value 1.03 | S. cerevisiae deletion strains, locus YLR058C, strain SHM2, stronger effect = lower value 1.01 | S. cerevisiae deletion strains, locus YLR102C, strain apc9, stronger effect = lower value 1.03 | S. cerevisiae deletion strains, locus YLR113W, strain HOG1, stronger effect = lower value 0.986 | S. cerevisiae deletion strains, locus YLR221C, strain rsa3, stronger effect = lower value 1.01 | S. cerevisiae deletion strains, locus YLR258W, strain gsy2, stronger effect = lower value 0.996 | S. cerevisiae deletion strains, locus YLR262C, strain YPT6 (second series), stronger effect = lower value 0.977 | S. cerevisiae deletion strains, locus YLR262C, strain YPT6, stronger effect = lower value 1.05 | S. cerevisiae deletion strains, locus YLR268W, strain sec22, stronger effect = lower value 1.03 | S. cerevisiae deletion strains, locus YLR320W, strain mms22, stronger effect = lower value 0.985 | S. cerevisiae deletion strains, locus YLR330W, strain CHS5, stronger effect = lower value 1.01 | S. cerevisiae deletion strains, locus YLR342W, strain FKS1 (second series), stronger effect = lower value 0.98 | S. cerevisiae deletion strains, locus YLR342W, strain FKS1, stronger effect = lower value 0.997 | S. cerevisiae deletion strains, locus YLR357W, strain rsc2, stronger effect = lower value 0.983 | S. cerevisiae deletion strains, locus YLR370C, strain arc18, stronger effect = lower value 1 | S. cerevisiae deletion strains, locus YLR371W, strain rom2, stronger effect = lower value 1.04 | S. cerevisiae deletion strains, locus YLR384C, strain iki3, stronger effect = lower value 0.993 | S. cerevisiae deletion strains, locus YLR418C, strain cdc73, stronger effect = lower value 1.03 | S. cerevisiae deletion strains, locus YML016C, strain PPZ1, stronger effect = lower value 1.01 | S. cerevisiae deletion strains, locus YML032C, strain rad52, stronger effect = lower value 1.03 | S. cerevisiae deletion strains, locus YML120C, strain ndi1, stronger effect = lower value 1.01 | S. cerevisiae deletion strains, locus YML124C, strain tub3, stronger effect = lower value 1.04 | S. cerevisiae deletion strains, locus YMR058W, strain fet3, stronger effect = lower value 0.997 | S. cerevisiae deletion strains, locus YMR078C, strain ctf18, stronger effect = lower value 1.04 | S. cerevisiae deletion strains, locus YMR125W, strain sto1, stronger effect = lower value 0.999 | S. cerevisiae deletion strains, locus YMR129W, stronger effect = lower value 1 | S. cerevisiae deletion strains, locus YMR205C, strain PFK2, stronger effect = lower value 0.982 | S. cerevisiae deletion strains, locus YMR223W, strain ubp8, stronger effect = lower value 1.01 | S. cerevisiae deletion strains, locus YMR231W, strain pep5, stronger effect = lower value 0.997 | S. cerevisiae deletion strains, locus YMR263W, strain SAP30, stronger effect = lower value 1.01 | S. cerevisiae deletion strains, locus YMR307W, strain GAS1, stronger effect = lower value 1 | S. cerevisiae deletion strains, locus YNL067W, strain RPL9B, stronger effect = lower value 1.01 | S. cerevisiae deletion strains, locus YNL071W, strain lat1, stronger effect = lower value 1.01 | S. cerevisiae deletion strains, locus YNL128W, strain TEP1, stronger effect = lower value 1.02 and 0.978 | S. cerevisiae deletion strains, locus YNL153C, strain GIM3, stronger effect = lower value 1.01 | S. cerevisiae deletion strains, locus YNL175C, strain NOP13, stronger effect = lower value 0.99 | S. cerevisiae deletion strains, locus YNL183C, strain NPR1, stronger effect = lower value 0.965 | S. cerevisiae deletion strains, locus YNL197C, strain WHI3, stronger effect = lower value 1.02 | S. cerevisiae deletion strains, locus YNL209W, strain ssb2, stronger effect = lower value 1.01 | S. cerevisiae deletion strains, locus YNL224C, strain SQS1, stronger effect = lower value 0.999 | S. cerevisiae deletion strains, locus YNL233W, strain BNI4, stronger effect = lower value 0.999 | S. cerevisiae deletion strains, locus YNL248C, strain rpa49, stronger effect = lower value 0.992 | S. cerevisiae deletion strains, locus YNL250W, strain rad50, stronger effect = lower value 1.04 | S. cerevisiae deletion strains, locus YNL271C, strain bni1, stronger effect = lower value 1.03 | S. cerevisiae deletion strains, locus YNL298W, strain CLA4, stronger effect = lower value 1 | S. cerevisiae deletion strains, locus YNL307C, strain MCK1, stronger effect = lower value 1.03 | S. cerevisiae deletion strains, locus YNL322C, strain KRE1 (second series), stronger effect = lower value 0.995 | S. cerevisiae deletion strains, locus YNL322C, strain KRE1, stronger effect = lower value 1.01 | S. cerevisiae deletion strains, locus YNR049C, strain mso1, stronger effect = lower value 1.01 | S. cerevisiae deletion strains, locus YNR052C, strain pop2, stronger effect = lower value 1.01 | S. cerevisiae deletion strains, locus YOL006C, strain TOP1, stronger effect = lower value 1.05 | S. cerevisiae deletion strains, locus YOL012C, strain htz1 1.05 | S. cerevisiae deletion strains, locus YOL147C, strain pex11, stronger effect = lower value 1.04 | S. cerevisiae deletion strains, locus YOR001W, strain rrp6, stronger effect = lower value 1 | S. cerevisiae deletion strains, locus YOR061W, strain CKA2, stronger effect = lower value 1.02 | S. cerevisiae deletion strains, locus YOR069W, strain VPS5, stronger effect = lower value 1.01 | S. cerevisiae deletion strains, locus YOR070C, strain gyp1, stronger effect = lower value 1 | S. cerevisiae deletion strains, locus YOR080W, strain dia2, stronger effect = lower value 0.996 | S. cerevisiae deletion strains, locus YOR083W, strain WHI5 (second series), stronger effect = lower value 1.01 | S. cerevisiae deletion strains, locus YOR083W, strain WHI5, stronger effect = lower value 0.996 | S. cerevisiae deletion strains, locus YOR106W, strain vam3, stronger effect = lower value 0.989 | S. cerevisiae deletion strains, locus YOR136W, strain idh2, stronger effect = lower value 1.03 | S. cerevisiae deletion strains, locus YOR144C, strain elg1, stronger effect = lower value 1.03 | S. cerevisiae deletion strains, locus YOR184W, strain ser1, stronger effect = lower value 1.06 | S. cerevisiae deletion strains, locus YOR231W, strain MKK1, stronger effect = lower value 1 | S. cerevisiae deletion strains, locus YOR265W, strain rbl2, stronger effect = lower value 0.994 | S. cerevisiae deletion strains, locus YOR270C, strain vph1, stronger effect = lower value 0.995 | S. cerevisiae deletion strains, locus YOR290C, strain snf2, stronger effect = lower value 1.02 | S. cerevisiae deletion strains, locus YOR316C, strain cot1, stronger effect = lower value 1.03 | S. cerevisiae deletion strains, locus YPL051W, strain arl3, stronger effect = lower value 1 | S. cerevisiae deletion strains, locus YPL055C, strain LGE1, stronger effect = lower value 1.02 and 0.98 | S. cerevisiae deletion strains, locus YPL078C, strain atp4, stronger effect = lower value 0.998 | S. cerevisiae deletion strains, locus YPL106C, strain sse1, stronger effect = lower value 0.976 | S. cerevisiae deletion strains, locus YPL240C, strain hsp82, stronger effect = lower value 1 | S. cerevisiae deletion strains, locus YPL241C, strain CIN2, stronger effect = lower value 1.01 and 0.988 | S. cerevisiae deletion strains, locus YPL256C, strain CLN2, stronger effect = lower value 1.03 | S. cerevisiae deletion strains, locus YPR119W, strain clb2, stronger effect = lower value 1.04 | S. cerevisiae deletion strains, locus YPR141C, strain kar3, stronger effect = lower value 1.02 | S. cerevisiae deletion strains, locus YPR163C, strain tif3, stronger effect = lower value 1.04 | S. cerevisiae deletion strains, locus YPR167C, strain met16, stronger effect = lower value 1.03 | S. cerevisiae deletion strains, strain wtn01, stronger effect = lower value 1.03 | S. cerevisiae strains, strain wild type, stronger effect = lower value 1
